# Source: ChEMBL document CHEMBL3988442, “University of Dundee, Small-Polar-MMV Screening Library” (2021)
# For some assays here: Potency and affinity values are given separately.
# Key:
# [1] = target: T1, Methionyl-tRNA synthetase, putative (Leishmania donovani (strain BPK282A1)) (UniProt E9BF75); assay: Leishmania donovani Methionine tRNA synthetase (LdMetRS):v7. Dose response assay; assay type: functional; design: conc 80 nM, time 150 minutes
# T1 sequence (whole entry): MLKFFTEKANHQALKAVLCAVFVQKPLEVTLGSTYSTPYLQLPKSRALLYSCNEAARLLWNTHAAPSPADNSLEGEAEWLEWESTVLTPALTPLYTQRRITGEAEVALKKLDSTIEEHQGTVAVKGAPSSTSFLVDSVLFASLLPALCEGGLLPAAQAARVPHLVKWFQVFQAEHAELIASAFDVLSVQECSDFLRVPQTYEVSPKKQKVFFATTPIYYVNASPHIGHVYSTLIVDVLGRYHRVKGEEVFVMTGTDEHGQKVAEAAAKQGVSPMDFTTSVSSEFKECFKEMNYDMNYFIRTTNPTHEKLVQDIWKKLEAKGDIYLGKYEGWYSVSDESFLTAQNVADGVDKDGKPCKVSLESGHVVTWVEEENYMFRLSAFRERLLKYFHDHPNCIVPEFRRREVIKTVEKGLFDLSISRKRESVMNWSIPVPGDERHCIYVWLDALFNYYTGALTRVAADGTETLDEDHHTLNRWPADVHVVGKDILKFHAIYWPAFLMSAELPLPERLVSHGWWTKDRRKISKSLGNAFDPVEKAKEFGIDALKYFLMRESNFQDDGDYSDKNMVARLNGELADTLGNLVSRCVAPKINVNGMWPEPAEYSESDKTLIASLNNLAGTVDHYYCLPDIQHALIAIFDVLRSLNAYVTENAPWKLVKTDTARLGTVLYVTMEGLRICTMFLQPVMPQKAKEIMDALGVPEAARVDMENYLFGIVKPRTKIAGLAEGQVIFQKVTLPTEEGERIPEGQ
# [2] = target: Protein translocase subunit SecA (Escherichia coli (strain K12)) (UniProt P10408); assay: Assay to Identify E. coli SecA ATPase Inhibitors; assay type: functional; design: scale not given: direction of the effect not stated beside the values; conditions: 30 µM
# [3] = target: T2, Ubiquitin-activating enzyme e1, putative (Leishmania donovani (strain BPK282A1)) (UniProt E9BSI1); assay: Leishmania donovani Ubiquitin Activating Enzyme (LdE1); assay type: functional; design: scale not given: direction of the effect not stated beside the values; conditions: 30 µM
# T2 sequence (whole entry): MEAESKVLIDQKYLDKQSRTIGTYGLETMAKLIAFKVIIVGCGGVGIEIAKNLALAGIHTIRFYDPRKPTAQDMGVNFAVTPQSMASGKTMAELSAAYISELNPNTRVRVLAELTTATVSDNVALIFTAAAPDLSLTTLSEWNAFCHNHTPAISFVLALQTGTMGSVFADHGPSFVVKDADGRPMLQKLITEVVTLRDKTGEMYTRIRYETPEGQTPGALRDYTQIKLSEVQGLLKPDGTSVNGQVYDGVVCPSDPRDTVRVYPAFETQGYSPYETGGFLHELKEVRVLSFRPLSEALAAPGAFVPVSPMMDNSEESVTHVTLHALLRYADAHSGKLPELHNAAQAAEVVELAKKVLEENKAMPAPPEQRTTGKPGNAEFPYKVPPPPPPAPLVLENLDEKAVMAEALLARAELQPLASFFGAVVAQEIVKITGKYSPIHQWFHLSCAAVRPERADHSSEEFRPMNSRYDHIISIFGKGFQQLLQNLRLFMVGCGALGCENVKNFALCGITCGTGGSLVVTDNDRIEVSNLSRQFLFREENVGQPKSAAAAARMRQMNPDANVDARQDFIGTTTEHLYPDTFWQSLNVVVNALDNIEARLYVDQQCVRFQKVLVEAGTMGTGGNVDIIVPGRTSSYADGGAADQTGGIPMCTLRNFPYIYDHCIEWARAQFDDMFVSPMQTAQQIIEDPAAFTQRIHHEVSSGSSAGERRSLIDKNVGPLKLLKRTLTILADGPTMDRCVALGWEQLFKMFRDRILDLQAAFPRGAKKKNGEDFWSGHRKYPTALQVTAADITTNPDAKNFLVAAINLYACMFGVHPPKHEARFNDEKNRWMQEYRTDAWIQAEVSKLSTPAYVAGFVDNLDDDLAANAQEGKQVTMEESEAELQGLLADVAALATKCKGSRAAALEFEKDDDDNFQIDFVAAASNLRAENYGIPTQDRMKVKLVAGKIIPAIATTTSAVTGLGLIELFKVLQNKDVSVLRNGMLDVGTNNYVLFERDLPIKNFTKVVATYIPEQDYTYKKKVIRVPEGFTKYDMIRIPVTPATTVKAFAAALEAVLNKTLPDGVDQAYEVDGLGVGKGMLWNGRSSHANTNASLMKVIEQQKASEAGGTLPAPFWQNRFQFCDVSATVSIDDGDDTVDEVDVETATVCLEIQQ
# [4] = target: Sialic acid-binding Ig-like lectin 9 (Homo sapiens) (UniProt Q9Y336); assay: Hs-Siglec9 ALPHAscreen SOP 20170721; design: scale not given: direction of the effect not stated beside the values; conditions: 10 µM
# Trypanosoma cruzi = assay: Trypanosoma cruzi phosphomannomutase and mannose-1-phosphate guanylyltransferase assay; assay type: functional; design: scale not given: direction of the effect not stated beside the values; conditions: 10 µM
# [5] = target: T3, Arginase-2, mitochondrial (Homo sapiens) (UniProt P78540); assay: in vitro enzyme assay to detect the production of urea directly proportional to the activity of Arginase II; assay type: functional; design: scale not given: in the data most compounds retested in dose-response had high values; conditions: 33.3 µM
# T3 sequence (whole entry): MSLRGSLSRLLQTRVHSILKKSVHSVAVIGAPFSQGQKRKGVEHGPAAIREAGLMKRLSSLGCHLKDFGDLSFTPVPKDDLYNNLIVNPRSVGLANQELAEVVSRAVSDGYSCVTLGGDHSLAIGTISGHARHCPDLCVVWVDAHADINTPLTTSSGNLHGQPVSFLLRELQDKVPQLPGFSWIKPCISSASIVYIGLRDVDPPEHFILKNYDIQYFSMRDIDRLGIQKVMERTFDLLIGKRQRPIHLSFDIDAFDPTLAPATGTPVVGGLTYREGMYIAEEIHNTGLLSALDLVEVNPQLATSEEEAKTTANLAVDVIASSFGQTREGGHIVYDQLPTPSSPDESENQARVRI
# [6] = target: T4, Proteasome subunit beta (Trypanosoma cruzi) (UniProt O96673); assay: Trypanosoma cruzi proteasome chymotrypsin-like activity (TcProtChymo) assay.; assay type: functional; design: scale not given: in the data most compounds retested in dose-response had high values; conditions: 9.37 µM
# T4 sequence (whole entry): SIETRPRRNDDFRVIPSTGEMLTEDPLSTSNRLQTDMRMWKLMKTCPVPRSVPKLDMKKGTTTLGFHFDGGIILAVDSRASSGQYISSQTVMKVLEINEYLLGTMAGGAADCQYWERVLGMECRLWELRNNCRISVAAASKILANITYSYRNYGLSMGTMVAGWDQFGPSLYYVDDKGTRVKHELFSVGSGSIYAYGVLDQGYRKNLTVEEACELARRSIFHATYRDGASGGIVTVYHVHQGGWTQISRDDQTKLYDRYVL
# Homo sapiens = species on record: Homo sapiens; assay: To identify inhibition of the IFN signalling (Jak-Stat) pathway via expression of an eGFP reporter gene under the control of an IFN-stimulated response element (ISRE) containing MxA promoter.; assay type: functional; design: scale not given: direction of the effect not stated beside the values; conditions: 30 µM
# [7] = target: T5, Tyrosyl-tRNA synthetase, putative (Trypanosoma cruzi (strain CL Brener)) (UniProt Q4DSP6); assay: Trypanosoma cruzi tyrosyl tRNA synthetase (TcYRS) _High Tyrosine SOP; assay type: functional; design: scale not given: in the data most compounds retested in dose-response had high values; conditions: 30 µM
# T5 sequence (whole entry): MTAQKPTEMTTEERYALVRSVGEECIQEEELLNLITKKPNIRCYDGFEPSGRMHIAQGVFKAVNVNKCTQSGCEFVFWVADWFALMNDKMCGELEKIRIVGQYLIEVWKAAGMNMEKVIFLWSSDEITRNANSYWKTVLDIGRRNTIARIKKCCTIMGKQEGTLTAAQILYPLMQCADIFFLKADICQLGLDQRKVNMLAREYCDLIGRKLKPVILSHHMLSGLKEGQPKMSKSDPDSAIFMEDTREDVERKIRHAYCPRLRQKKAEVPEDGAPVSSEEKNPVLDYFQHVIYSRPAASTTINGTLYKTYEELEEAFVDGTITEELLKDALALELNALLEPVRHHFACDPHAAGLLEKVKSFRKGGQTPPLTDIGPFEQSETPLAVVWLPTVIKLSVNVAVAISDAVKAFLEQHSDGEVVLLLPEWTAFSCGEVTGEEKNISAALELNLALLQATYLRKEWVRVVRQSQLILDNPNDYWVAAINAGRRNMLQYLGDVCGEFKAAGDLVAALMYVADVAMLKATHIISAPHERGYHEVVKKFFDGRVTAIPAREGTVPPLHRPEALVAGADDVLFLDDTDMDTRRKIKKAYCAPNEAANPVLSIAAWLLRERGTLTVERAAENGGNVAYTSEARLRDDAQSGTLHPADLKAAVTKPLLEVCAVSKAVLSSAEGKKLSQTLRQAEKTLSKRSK
# [8] = target: T5, Tyrosyl-tRNA synthetase, putative (Trypanosoma cruzi (strain CL Brener)); assay: Trypanosoma cruzi tyrosyl tRNA synthetase (TcYRS) SOP; assay type: functional; design: scale not given: direction of the effect not stated beside the values; conditions: 30 µM
# [9] = target: Chromo domain-containing protein 1 (Saccharomyces cerevisiae (strain ATCC 204508 / S288c) (Baker's yeast)) (UniProt P32657); assay: ScCHD-1 Enzyme Inhibition Assay; assay type: functional; design: scale not given: in the data most compounds retested in dose-response had high values; conditions: 30 µM
# [10] = target: AMP-activated protein kinase, AMPK (Homo sapiens) (UniProt P54646+O43741+P54619+Q9UGJ0+Q9Y478+Q13131+Q9UGI9); assay: AMP-dependent Kinase enzyme assay. An in vitro enzyme assay that detects ADP turnover that is directly proportional to AMPK activity. This uses naive AMPK that is activated during the assay with MK-8722; assay type: functional; design: scale not given: direction of the effect not stated beside the values; conditions: 30 µM
# Sequence of Protein translocase subunit SecA (Escherichia coli (strain K12)) (P10408 whole entry): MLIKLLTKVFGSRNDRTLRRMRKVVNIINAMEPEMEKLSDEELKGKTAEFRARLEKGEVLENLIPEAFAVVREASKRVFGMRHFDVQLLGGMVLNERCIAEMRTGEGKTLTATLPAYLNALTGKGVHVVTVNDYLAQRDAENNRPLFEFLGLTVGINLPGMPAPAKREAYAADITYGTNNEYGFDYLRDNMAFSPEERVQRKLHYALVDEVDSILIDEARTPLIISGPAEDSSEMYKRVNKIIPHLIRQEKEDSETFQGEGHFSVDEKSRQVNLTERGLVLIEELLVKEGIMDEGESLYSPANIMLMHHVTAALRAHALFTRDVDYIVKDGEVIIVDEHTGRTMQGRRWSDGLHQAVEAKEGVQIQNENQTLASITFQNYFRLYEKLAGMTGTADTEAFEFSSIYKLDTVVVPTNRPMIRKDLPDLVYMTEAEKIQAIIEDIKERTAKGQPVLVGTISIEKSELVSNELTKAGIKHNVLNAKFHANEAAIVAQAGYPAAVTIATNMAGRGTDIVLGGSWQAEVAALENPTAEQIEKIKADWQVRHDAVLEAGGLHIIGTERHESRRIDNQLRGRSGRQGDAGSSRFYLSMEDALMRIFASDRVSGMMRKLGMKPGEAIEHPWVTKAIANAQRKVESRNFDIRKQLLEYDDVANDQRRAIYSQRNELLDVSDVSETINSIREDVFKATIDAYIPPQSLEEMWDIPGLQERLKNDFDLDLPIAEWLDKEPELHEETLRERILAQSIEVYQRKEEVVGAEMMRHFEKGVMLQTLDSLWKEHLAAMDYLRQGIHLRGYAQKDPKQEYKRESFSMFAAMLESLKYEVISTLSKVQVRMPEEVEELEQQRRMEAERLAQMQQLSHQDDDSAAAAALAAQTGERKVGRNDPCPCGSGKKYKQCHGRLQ
# Sequence of Chromo domain-containing protein 1 (Saccharomyces cerevisiae (strain ATCC 204508 / S288c) (Baker's yeast)) (P32657 whole entry, the tested form may be a part): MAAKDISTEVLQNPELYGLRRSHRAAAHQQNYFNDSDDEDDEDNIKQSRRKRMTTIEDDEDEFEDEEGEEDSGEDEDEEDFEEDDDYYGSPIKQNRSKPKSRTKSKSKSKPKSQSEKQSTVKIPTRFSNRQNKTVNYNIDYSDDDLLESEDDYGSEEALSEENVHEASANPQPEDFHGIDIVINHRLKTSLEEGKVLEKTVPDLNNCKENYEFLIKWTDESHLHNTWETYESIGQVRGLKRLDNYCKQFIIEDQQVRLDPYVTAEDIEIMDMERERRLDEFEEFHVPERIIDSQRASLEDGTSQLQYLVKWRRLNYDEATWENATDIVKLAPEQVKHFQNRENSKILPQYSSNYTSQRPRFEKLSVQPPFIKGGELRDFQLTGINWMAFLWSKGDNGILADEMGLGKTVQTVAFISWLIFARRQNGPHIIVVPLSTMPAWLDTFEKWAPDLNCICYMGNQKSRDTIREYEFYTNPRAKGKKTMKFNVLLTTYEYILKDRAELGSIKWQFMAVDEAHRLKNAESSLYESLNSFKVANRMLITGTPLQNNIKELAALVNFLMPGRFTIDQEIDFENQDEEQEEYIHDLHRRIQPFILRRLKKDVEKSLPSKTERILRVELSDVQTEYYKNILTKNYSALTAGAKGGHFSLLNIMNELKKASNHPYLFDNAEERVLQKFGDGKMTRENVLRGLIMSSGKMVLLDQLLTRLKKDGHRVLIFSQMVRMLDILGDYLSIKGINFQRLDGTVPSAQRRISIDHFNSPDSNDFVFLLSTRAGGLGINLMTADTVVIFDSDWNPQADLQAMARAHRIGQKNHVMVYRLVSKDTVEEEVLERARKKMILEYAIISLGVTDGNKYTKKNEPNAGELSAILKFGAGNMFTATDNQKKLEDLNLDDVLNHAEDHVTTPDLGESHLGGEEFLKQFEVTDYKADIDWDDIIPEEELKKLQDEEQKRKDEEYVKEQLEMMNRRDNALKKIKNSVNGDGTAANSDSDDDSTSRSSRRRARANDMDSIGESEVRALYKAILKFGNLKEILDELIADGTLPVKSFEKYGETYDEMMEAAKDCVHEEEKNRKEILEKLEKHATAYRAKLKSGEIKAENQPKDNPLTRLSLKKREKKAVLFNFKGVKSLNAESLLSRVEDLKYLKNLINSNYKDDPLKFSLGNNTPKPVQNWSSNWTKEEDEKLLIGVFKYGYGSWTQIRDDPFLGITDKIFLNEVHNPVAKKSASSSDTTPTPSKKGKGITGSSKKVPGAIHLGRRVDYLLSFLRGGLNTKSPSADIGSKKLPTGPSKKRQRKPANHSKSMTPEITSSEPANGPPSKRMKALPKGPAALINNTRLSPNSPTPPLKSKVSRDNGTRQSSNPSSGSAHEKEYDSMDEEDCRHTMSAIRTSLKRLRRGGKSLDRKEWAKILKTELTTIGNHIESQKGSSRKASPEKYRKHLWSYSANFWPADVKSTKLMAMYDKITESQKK
# Sequence of Sialic acid-binding Ig-like lectin 9 (Homo sapiens) (Q9Y336 whole entry): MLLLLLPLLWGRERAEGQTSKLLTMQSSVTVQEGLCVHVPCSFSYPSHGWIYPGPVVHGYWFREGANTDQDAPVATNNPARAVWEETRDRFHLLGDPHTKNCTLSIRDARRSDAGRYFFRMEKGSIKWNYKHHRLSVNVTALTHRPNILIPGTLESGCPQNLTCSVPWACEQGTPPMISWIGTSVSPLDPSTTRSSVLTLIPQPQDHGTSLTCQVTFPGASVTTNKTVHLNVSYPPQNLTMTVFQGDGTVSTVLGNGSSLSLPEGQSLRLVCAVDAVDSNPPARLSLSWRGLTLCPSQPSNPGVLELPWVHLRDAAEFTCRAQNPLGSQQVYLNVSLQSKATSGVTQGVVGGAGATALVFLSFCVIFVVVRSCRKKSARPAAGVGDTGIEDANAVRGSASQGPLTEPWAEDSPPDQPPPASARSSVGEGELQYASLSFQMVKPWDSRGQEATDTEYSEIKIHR
compound,measurement,setting,value
NC[C@H]1CC[C@H](C(NC(=O)c2cccc(F)c2)c2ccccn2)CC1 (stereo partly specified),PXC50,[1]; MAX_EFFECT 33.33333333,< 4
same,PXC50,[1]; MAX_EFFECT 43.95393474,< 4
same,PXC50,[1]; MAX_EFFECT 49.10394265,< 4
same,PXC50,[1]; MAX_EFFECT 49.8349835,< 4
same,PXC50,[1]; MAX_EFFECT 55.07246377,< 4
same,Percent Effect,[2],0.535%
same,Percent Effect,[3],12%
same,Percent Effect,[4],-8.09%
same,Percent Effect,Trypanosoma cruzi,6.51%
same,Percent Effect,[5],-0.443%
same,Percent Effect,[6],9.36%
same,Percent Effect,Homo sapiens,8.62%
same,Percent Effect,[7],31.8%
same,Percent Effect,[8],45%
same,Percent Effect,[9],-26.3%
CC1CCN(c2ccc(C(=O)N3CCCC3c3ccc[nH]3)cn2)CC1 (stereo unspecified),PXC50,"[1]; BOTTOM 1.515439463, HILLSLOPE 1.666598775, MAX_EFFECT 83.87715931, TOP 100.0",4.46
same,PXC50,"[1]; BOTTOM -1.123012713, HILLSLOPE 2.407877124, MAX_EFFECT 92.83154122, TOP 98.62534766",4.49
same,PXC50,"[1]; BOTTOM -1.142129641, HILLSLOPE 1.640897748, MAX_EFFECT 81.18022329, TOP 100.0",4.4
same,PXC50,"[1]; BOTTOM -13.95110743, HILLSLOPE 2.091757253, MAX_EFFECT 73.91304348, TOP 74.65708324",4.71
same,PXC50,"[1]; BOTTOM -19.81350398, HILLSLOPE 1.3052719, MAX_EFFECT 84.15841584, TOP 92.57854766",4.84
same,Percent Effect,[10],-6.21%
CC(C)Cc1ncc(CNc2cnccc2CO)s1,PXC50,[1]; MAX_EFFECT 2.711323764,< 4
same,PXC50,[1]; MAX_EFFECT 4.081632653,< 4
same,PXC50,[1]; MAX_EFFECT 4.798464491,< 4
same,PXC50,[1]; MAX_EFFECT 7.246376812,< 4
same,PXC50,[1]; MAX_EFFECT 9.632224168,< 4
